The list is not random: actives were taken first. Their share in the collection is about 2.8%.
Shn3 inh set2 = Schnurri-3 reporter inhibition in Clone20 osteoblasts; 360,000 compounds, 0.52% hits; Clone20 osteoblast Shn3 3'UTR firefly luciferase, 24 h; inhibition, % at 12.5 µM;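 active = mean inhibition of at least 75% with every replicate also reaching 75%; inconclusive = mean inhibition at least 75% but some replicate below; inactive = mean inhibition below 75%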
HIF-2a inh = inhibitors of HIF-2a; 786-0 RCC cells HIF-2a reporter, luciferase luminescence, overnight; inhibition, % at 18.8 µM; 360,000 compounds, 0.72% hits;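 active = inhibition of the luminescence signal of 40% or more relative to plate controls, in a single-dose primary screen at 18.75 µM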
CF NFkB block = blocks PAF-induced NF-kB reporter in cystic fibrosis cells; KKLEB NF-kB-GFP reporter, GFP fluorescence overnight; inhibition, % at 5 µM; 360,000 compounds, 0.86% hits; AID 588850;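 active = at least 50% inhibition at 5 µM, scaled per plate between neutral and stimulator controls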;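 also: PAF is a Pseudomonas aeruginosa culture filtrate used as stimulus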
TRPM1 prom inh = inhibitors of MITF-driven TRPM1 promoter in melanoma cells; AID 488899; inhibition, % at 12.5 µM; SK-MEL-5 TRPM1 promoter luciferase, 24 h; 330,000 compounds, 0.83% hits;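 active = mean inhibition across replicates of 60% or more, whatever share of single replicates reaches that level; inconclusive = some that reach 60%, reason not given; inactive = mean inhibition across replicates below 60%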
KKLEB cytotox = reduces viability of KKLEB cystic fibrosis airway cells; KKLEB CF airway cells viability, ATPlite luminescence, overnight; hits give low values; cells stimulated with P. aeruginosa culture filtrate; activity change (cytotoxicity), % at 5 µM; 360,000 compounds, 0.36% hits;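 active = corrected activity change at or below -50% at 5 µM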
Peg3 promoter = Peg3 promoter activity inhibition. HeLa PEG-Prom luciferase reporter, luminescence, overnight. inhibition, % at 20 µM. 360,000 compounds, 1.7% hits;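 active = inhibition of at least 50% at 20 µM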
Each line names hits and unclear results; the compound was inactive in the other large screens.

O=C(NCc1ccco1)c1ccc(CNc2c(N3CCCCC3)c(=O)c2=O)cc1	none (no result: TRPM1 prom inh)
COc1cccc(/C=N/Nc2nc3ccccc3n3cnnc23)c1O	Peg3 promoter 70.5
Cc1cccc(N(C)S(=O)(=O)c2c[nH]c3ccc([N+](=O)[O-])cc23)c1	none
COc1ccc(-n2cnc3c(N)nc(N)nc32)cc1	none
COc1ccc(NS(=O)(=O)c2ccc(C(=O)N3CCCCCC3)cc2)cc1	Shn3 inh set2 82.4
NC(CO)c1csc(Nc2ccc(C(F)(F)F)cn2)n1 (stereo not drawn)	none (no result: TRPM1 prom inh)
COc1cccc(CCc2nnc(N)s2)c1	none
Cc1ccc(C)c(NC(=O)CSc2nnc3n2CCCCC3)c1	none
COc1ccc(N2C3=C(CC4=C2CC(C)(C)CC4=O)C(=O)CC(C)(C)C3)cc1	TRPM1 prom inh 87
COC(=O)c1ccc(CSc2nc3c(c(=O)[nH]2)CCC3)cc1	none (no result: TRPM1 prom inh)
CCCOc1ccc(CN(CCC#N)C(=S)NC(=O)c2ccccc2)cc1	none
CC(NCC(O)COC1CCC(C(C)(C)C)CC1)c1ccccc1 (stereo not drawn)	Peg3 promoter 64
CCN(CC)c1ccc2nc3ccccc3[n+](CC)c2c1	TRPM1 prom inh 67, Peg3 promoter 57
CCOC(=O)c1c(-c2ccccc2Cl)csc1NC(=O)c1cc(S(=O)(=O)N2CCOCC2)ccc1C	none
O=C(NCc1nc(-c2ccc(C(F)(F)F)cc2)no1)Nc1ccc(F)cc1F	none (no result: Shn3 inh set2)
Cc1cc(NC(=O)C(C)SCC(=O)N(C)Cc2ccccc2F)no1 (stereo not drawn)	Peg3 promoter 71.1
O=C(CSc1ncnc2c1sc1ccccc12)Nc1ccc(Br)cc1	KKLEB cytotox -57
COc1ccc(-n2c(-c3ccc(Br)cc3)c[n+]3c2CCCCC3)cc1	Shn3 inh set2 89
CC(=O)Nc1ccc2c(c1)Cc1cc(N3C(=O)C=CC3=O)ccc1-2	HIF-2a inh 41.9, TRPM1 prom inh 78.1, Peg3 promoter 98.2
COc1cc(OC)c2c(-c3ccccc3)cc(=O)oc2c1C(CCN1CCCCC1)c1ccc(N(C)C)cc1 (stereo not drawn)	Peg3 promoter 64.6
O=[N+]([O-])c1ccc(-[n+]2ccc3ccccc3c2)c([N+](=O)[O-])c1	CF NFkB block 81.8, TRPM1 prom inh 89.2, KKLEB cytotox -81.0, Peg3 promoter 95.5
CCN1/C(=C/c2sc(-c3ccccc3C)c[n+]2C)Sc2ccccc21	Shn3 inh set2 90, TRPM1 prom inh 86
CN(CC(=O)Nc1ccc(Cl)cc1)C(=O)CNC(=O)c1ccc(Br)o1	none
COc1ccc(C=C2C(=O)c3ccccc3C2=O)cc1O	none
O=C1/C(=C/Nc2ccc3c(c2)OCO3)CCc2ccccc21	KKLEB cytotox -53
Oc1ccc(C=NNc2ccccn2)c(O)c1	Shn3 inh set2 86.1
CCOc1ccc2nc(Nc3nc(CSc4nnnn4-c4ccccc4)cc(=O)[nH]3)nc(C)c2c1	none
COc1ccc(CC(=O)Nc2ccc(-c3noc(-c4ccc(Cl)cc4)n3)cc2)cc1	KKLEB cytotox -55, Peg3 promoter 57
CC(C)CC(N)c1csc(Nc2ccc(C(F)(F)F)cn2)n1 (stereo not drawn)	Peg3 promoter 101.7 (no result: TRPM1 prom inh)
Cc1cc(C)cc(OCC(=O)N/N=C/c2ccc([N+](=O)[O-])o2)c1	TRPM1 prom inh 66
O=C(NCc1ccc2c(c1)OCO2)c1cc(-c2ccccc2)nn1CC1CC(c2cccnc2)=NO1 (stereo not drawn)	none
CC12CCC(=O)C=C1CCC1C2C(O)CC2(C)C1CCC21OCC1=O (stereo not drawn)	none
Cc1ccc(C(=O)CC(=O)c2ccccc2)cc1	none
CCOC(=O)c1cccc2c1-c1ccccc1/C2=N/O	CF NFkB block 86.1
Cc1nc(CN(C)c2ncnc3ccc(-c4ccc5c(c4)OCO5)cc23)cs1	HIF-2a inh 54.9 (no result: TRPM1 prom inh)
O=C1/C(=C\c2cc([N+](=O)[O-])ccc2O)SC(=S)N1Cc1ccc(Cl)cc1	Peg3 promoter 97
c1ccc(CNc2c(-c3cccc(SC4CCCCC4)c3)nc3ccccn23)cc1	Shn3 inh set2 89.9, Peg3 promoter 85.8
COc1ccc2nc(C)cc(Nc3ccccc3O)c2c1	none
O=C1c2cccc3cccc(c23)C(=O)N1CCN1CCN(CC(O)COc2ccc3ccccc3c2)CC1 (stereo not drawn)	Peg3 promoter 79
COC(=O)[C@]12CCCCC=C1N(Cc1ccc(Cl)cc1Cl)C(=O)[C@H](CC(=O)N1CCSCC1)C2	none (no result: Shn3 inh set2, CF NFkB block, TRPM1 prom inh, KKLEB cytotox, Peg3 promoter)
NC(=O)[C@H]1CC2(CC(c3cccc(NC(=O)[C@H]4CCC(=O)N4)c3)=NO2)CN1C(=O)c1cc([N+](=O)[O-])cc([N+](=O)[O-])c1 (stereo partly drawn)	none
COC(=O)c1ccc(C(=O)NC(=S)Nc2nc3c(s2)CCCC3)cc1	none
O=C(C=Cc1ccccn1)c1ccccc1O	TRPM1 prom inh 88, Peg3 promoter 98
COc1cccc(OCC(O)CN2CCC(CN3C(=O)c4cccc5cccc(c45)C3=O)CC2)c1 (stereo not drawn)	none
Cc1ccc(S(=O)(=O)N2C[C@H]3C(=O)C[C@@H](c4ccccc4)N(S(=O)(=O)c4ccc(C)cc4)[C@H]3C[C@H]2c2ccc(Cl)cc2)cc1	none (no result: TRPM1 prom inh)
CN(CC(=O)Nc1ccc(F)cc1)CC(=O)N1CCCC1	none
CCOC(=O)C1(NC(=O)C2(N3C(=O)c4ccccc4C3=O)CCCC2)CCCC1	none
CCCNC(=O)C1(C)CCCN(C(=O)CN2C(=O)c3ccccc3C2=O)C1 (stereo not drawn)	none (no result: TRPM1 prom inh)
O=C(Nc1ccc2nc3n(c(=O)c2c1)CCCCC3)C(=O)N1CCN(c2ccc(F)cc2)CC1	none
NC(Cc1ccc(C(F)(F)F)cc1)c1csc(Nc2ccc(S(N)(=O)=O)cc2)n1 (stereo not drawn)	none (no result: TRPM1 prom inh)
O=C(N/N=C/c1ccccc1)c1c(O)c2ccccc2[nH]c1=O	none
C#CCOCCOCCOCCNc1nc(N2CCN(C(=O)CCCCCCCCCCNC(=O)[C@H]([C@@H](C)CC)n3cc(CCCCCN)nn3)CC2)nc(N2CCN(C(=O)CCCCCCCCCCNC(=O)[C@@H]([C@H](C)O)n3cc(C)nn3)CC2)n1	TRPM1 prom inh 99, Peg3 promoter 98
CCN1CCN(c2ccc(S(=O)(=O)N3CCCCC3)cc2NC(=O)/C=C/c2ccc(F)cc2)CC1	none
Cn1c(-c2ccccc2)c(C#Cc2ccc(N)cc2)c2ccccc21	none
NC(=O)C(C1=CCCCC1)c1ccccc1 (stereo not drawn)	none
COc1cc([N+](=O)[O-])cc(/C=N/NC(=O)c2ccc(NC(=O)c3ccc(C)cc3)cc2)c1O	CF NFkB block 82, TRPM1 prom inh 72, KKLEB cytotox -75
CN1CCN(c2ccc(S(=O)(=O)N3CCCCC3)cc2NC(=O)/C=C/c2ccc(OC(F)F)cc2)CC1	Peg3 promoter 76
COc1cccc(/C=N/Nc2ncnc(Cl)c2N)c1O	HIF-2a inh 62.9, Peg3 promoter 84.6
CCOC(=O)C1=C(c2ccccc2)NC(SCC(=O)Nc2ccc(C)cc2)=C(C#N)C1c1ccco1 (stereo not drawn)	none
CCn1nnc2cc(C(=O)Nc3cc(Cl)ccc3C)ccc21	Shn3 inh set2 88.1
CCCN=C1N(C)C[C@@H]2[C@@H]3C(=O)N(C)C(=O)[C@@H]3[C@](C)(C(=O)OC)N12	none

High-throughput results from PubChem BioAssay.
